Test results published in PubChem BioAssay (NCATS).
Inconclusive results are not listed. Where a call stands in place of a potency, no number is given. Active and inactive are the calls of the source. Calls come from the whole dose curve; as a rule, active = well fitted inhibition curve with a large enough effect; inconclusive = small, poorly fitted or top-dose-only effect; inactive = flat fitted curve, though single readings scatter.

What follows are molecules tested on ATS189 (assay: qHTS profiling for inhibitors of Plasmodium falciparum proliferation (AID 504749; note: nearly all actives have a fitted effect of over 60% in size)). Conditions: P. falciparum in erythrocytes, SYBR Green DNA, 72 h; series mostly up to 12.8 µM.
How it was run: (§1)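 Readout was DNA-dye fluorescence from lysed cultures, ex 485/em 535 nm. Parasitized red cells had grown 72 h with compound; data scaled between 0.29 uM artemisinin and DMSO wells and corrected using vehicle-only plates.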
With `C[N+](C)(C)CC(O)CC(=O)O` (stereo not drawn) the Potency was “inactive”.
`CN1CCCC[C@@H]1CCN1c2ccccc2Sc2ccc(S(C)=O)cc21` (stereo partly drawn) was tested, and the Potency was “inactive”.
For `O=C(Cc1cccs1)NC1C(=O)N2C(C(=O)[O-])=C(C[n+]3ccccc3)CSC12` (stereo not drawn), the Potency was “inactive”.
In the case of `C[C@@H]1CCC[C@H](C)N1NC(=O)c1ccc(Cl)c(S(N)(=O)=O)c1`, the Potency is reported as “inactive”.
`CC(C)N1CCN(c2ccc(OC[C@@H]3CO[C@@](Cn4cncn4)(c4ccc(Cl)cc4Cl)O3)cc2)CC1` was tested, and the Potency was “inactive”.

What follows are molecules tested on ATS95 in the same assay as above. Conditions: P. falciparum in erythrocytes, SYBR Green DNA, 72 h; series mostly up to 12.8 µM.
How it was run: as §1
`C[N+](C)(C)CC(O)CC(=O)O` (stereo not drawn) was tested, and the Potency was “inactive”.
`CN1CCCC[C@@H]1CCN1c2ccccc2Sc2ccc(S(C)=O)cc21` (stereo partly drawn) was tested, and the Potency was “inactive”.
With `O=C(Cc1cccs1)NC1C(=O)N2C(C(=O)[O-])=C(C[n+]3ccccc3)CSC12` (stereo not drawn) the Potency was “inactive”.
In the case of `C[C@@H]1CCC[C@H](C)N1NC(=O)c1ccc(Cl)c(S(N)(=O)=O)c1`, the Potency is reported as “inactive”.
`CC(C)N1CCN(c2ccc(OC[C@@H]3CO[C@@](Cn4cncn4)(c4ccc(Cl)cc4Cl)O3)cc2)CC1` was tested, and the Potency was “inactive”.

What follows are molecules tested on C2A in the same assay as above. Conditions: P. falciparum in erythrocytes, SYBR Green DNA, 72 h; series mostly up to 12.8 µM.
How it was run: as §1
In the case of `C[N+](C)(C)CC(O)CC(=O)O` (stereo not drawn), the Potency is reported as “inactive”.
With `CN1CCCC[C@@H]1CCN1c2ccccc2Sc2ccc(S(C)=O)cc21` (stereo partly drawn) the Potency was “inactive”.
In the case of `O=C(Cc1cccs1)NC1C(=O)N2C(C(=O)[O-])=C(C[n+]3ccccc3)CSC12` (stereo not drawn), the Potency is reported as “inactive”.
For `CN(C)CC/C=C1\c2ccccc2CSc2ccccc21`, the Potency was “inactive”.
For `C[C@@H]1CCC[C@H](C)N1NC(=O)c1ccc(Cl)c(S(N)(=O)=O)c1`, the Potency was “inactive”.
With `CC(C)N1CCN(c2ccc(OC[C@@H]3CO[C@@](Cn4cncn4)(c4ccc(Cl)cc4Cl)O3)cc2)CC1` the Potency was “inactive”.

These molecules were tested on CP185 in the same assay as above. Conditions: P. falciparum in erythrocytes, SYBR Green DNA, 72 h; series mostly up to 12.8 µM.
How it was run: as §1
`C[N+](C)(C)CC(O)CC(=O)O` (stereo not drawn) was tested, and the Potency was “inactive”.
For `CN1CCCC[C@@H]1CCN1c2ccccc2Sc2ccc(S(C)=O)cc21` (stereo partly drawn), the Potency was “inactive”.
`O=C(Cc1cccs1)NC1C(=O)N2C(C(=O)[O-])=C(C[n+]3ccccc3)CSC12` (stereo not drawn) was tested, and the Potency was “inactive”.
In the case of `C[C@@H]1CCC[C@H](C)N1NC(=O)c1ccc(Cl)c(S(N)(=O)=O)c1`, the Potency is reported as “inactive”.
`CC(C)N1CCN(c2ccc(OC[C@@H]3CO[C@@](Cn4cncn4)(c4ccc(Cl)cc4Cl)O3)cc2)CC1` was tested, and the Potency was “inactive”.

These molecules were tested on CP191 in the same assay as above. Conditions: P. falciparum in erythrocytes, SYBR Green DNA, 72 h; series mostly up to 12.8 µM.
How it was run: as §1
For `C[N+](C)(C)CC(O)CC(=O)O` (stereo not drawn), the Potency was “inactive”.
For `CN1CCCC[C@@H]1CCN1c2ccccc2Sc2ccc(S(C)=O)cc21` (stereo partly drawn), the Potency was “inactive”.
In the case of `O=C(Cc1cccs1)NC1C(=O)N2C(C(=O)[O-])=C(C[n+]3ccccc3)CSC12` (stereo not drawn), the Potency is reported as “inactive”.
For `CN(C)CC/C=C1\c2ccccc2CSc2ccccc21`, the Potency was “inactive”.
With `C[C@@H]1CCC[C@H](C)N1NC(=O)c1ccc(Cl)c(S(N)(=O)=O)c1` the Potency was “inactive”.
In the case of `CC(C)N1CCN(c2ccc(OC[C@@H]3CO[C@@](Cn4cncn4)(c4ccc(Cl)cc4Cl)O3)cc2)CC1`, the Potency is reported as “inactive”.

These molecules were tested on CP192 in the same assay as above. Conditions: P. falciparum in erythrocytes, SYBR Green DNA, 72 h; series mostly up to 28.7 µM.
How it was run: as §1
With `C[N+](C)(C)CC(O)CC(=O)O` (stereo not drawn) the Potency was “inactive”.
With `CN1CCCC[C@@H]1CCN1c2ccccc2Sc2ccc(S(C)=O)cc21` (stereo partly drawn) the Potency was “inactive”.
For `O=C(Cc1cccs1)NC1C(=O)N2C(C(=O)[O-])=C(C[n+]3ccccc3)CSC12` (stereo not drawn), the Potency was “inactive”.
For `CN(C)CC/C=C1\c2ccccc2CSc2ccccc21`, the Potency was “inactive”.
`C[C@@H]1CCC[C@H](C)N1NC(=O)c1ccc(Cl)c(S(N)(=O)=O)c1` was tested, and the Potency was “inactive”.

What follows are molecules tested on CP194 in the same assay as above. Conditions: P. falciparum in erythrocytes, SYBR Green DNA, 72 h; series mostly up to 12.8 µM.
How it was run: as §1
With `C[N+](C)(C)CC(O)CC(=O)O` (stereo not drawn) the Potency was “inactive”.
With `CN1CCCC[C@@H]1CCN1c2ccccc2Sc2ccc(S(C)=O)cc21` (stereo partly drawn) the Potency was “inactive”.
`O=C(Cc1cccs1)NC1C(=O)N2C(C(=O)[O-])=C(C[n+]3ccccc3)CSC12` (stereo not drawn) was tested, and the Potency was “inactive”.
For `C[C@@H]1CCC[C@H](C)N1NC(=O)c1ccc(Cl)c(S(N)(=O)=O)c1`, the Potency was “inactive”.
In the case of `CC(C)N1CCN(c2ccc(OC[C@@H]3CO[C@@](Cn4cncn4)(c4ccc(Cl)cc4Cl)O3)cc2)CC1`, the Potency is reported as “inactive”.

Each molecule was assayed on CP201 in the same assay as above. Conditions: P. falciparum in erythrocytes, SYBR Green DNA, 72 h; series mostly up to 12.8 µM.
How it was run: as §1
In the case of `C[N+](C)(C)CC(O)CC(=O)O` (stereo not drawn), the Potency is reported as “inactive”.
In the case of `CN1CCCC[C@@H]1CCN1c2ccccc2Sc2ccc(S(C)=O)cc21` (stereo partly drawn), the Potency is reported as “inactive”.
`O=C(Cc1cccs1)NC1C(=O)N2C(C(=O)[O-])=C(C[n+]3ccccc3)CSC12` (stereo not drawn) was tested, and the Potency was “inactive”.
For `CN(C)CC/C=C1\c2ccccc2CSc2ccccc21`, the Potency was “inactive”.
With `C[C@@H]1CCC[C@H](C)N1NC(=O)c1ccc(Cl)c(S(N)(=O)=O)c1` the Potency was “inactive”.
`CC(C)N1CCN(c2ccc(OC[C@@H]3CO[C@@](Cn4cncn4)(c4ccc(Cl)cc4Cl)O3)cc2)CC1` was tested, and the Potency was “inactive”.

Each molecule was assayed on CP203 in the same assay as above. Conditions: P. falciparum in erythrocytes, SYBR Green DNA, 72 h; series mostly up to 12.8 µM.
How it was run: as §1
With `C[N+](C)(C)CC(O)CC(=O)O` (stereo not drawn) the Potency was “inactive”.
`CN1CCCC[C@@H]1CCN1c2ccccc2Sc2ccc(S(C)=O)cc21` (stereo partly drawn) was tested, and the Potency was “inactive”.
With `O=C(Cc1cccs1)NC1C(=O)N2C(C(=O)[O-])=C(C[n+]3ccccc3)CSC12` (stereo not drawn) the Potency was “inactive”.
With `C[C@@H]1CCC[C@H](C)N1NC(=O)c1ccc(Cl)c(S(N)(=O)=O)c1` the Potency was “inactive”.
In the case of `CC(C)N1CCN(c2ccc(OC[C@@H]3CO[C@@](Cn4cncn4)(c4ccc(Cl)cc4Cl)O3)cc2)CC1`, the Potency is reported as “inactive”.

Each molecule was assayed on CP211 in the same assay as above. Conditions: P. falciparum in erythrocytes, SYBR Green DNA, 72 h; series mostly up to 12.8 µM.
How it was run: as §1
`C[N+](C)(C)CC(O)CC(=O)O` (stereo not drawn) was tested, and the Potency was “inactive”.
For `CN1CCCC[C@@H]1CCN1c2ccccc2Sc2ccc(S(C)=O)cc21` (stereo partly drawn), the Potency was “inactive”.
With `O=C(Cc1cccs1)NC1C(=O)N2C(C(=O)[O-])=C(C[n+]3ccccc3)CSC12` (stereo not drawn) the Potency was “inactive”.
In the case of `C[C@@H]1CCC[C@H](C)N1NC(=O)c1ccc(Cl)c(S(N)(=O)=O)c1`, the Potency is reported as “inactive”.
With `CC(C)N1CCN(c2ccc(OC[C@@H]3CO[C@@](Cn4cncn4)(c4ccc(Cl)cc4Cl)O3)cc2)CC1` the Potency was “inactive”.
